Compound activity from PubChem.
LASV entry inh – Lassa virus entry inhibition | Lassa virus pseudotype entry inhibition, cell reporter | hit rate 1.2% among 300,000 | Potency, µM (doses to about 37.9 µM), hits mostly inhibitors; calls by dose curve; tested in HEK293 cells; also: nearly all actives have a fitted effect of over 50% in size
HCV inhibitor – blocks hepatitis C virus | hit rate 3.4% among 340,000 | Potency, µM (doses to about 41.8 µM), actives largely listed as inhibitors | AID 651820 | Huh7.5.1 HCVcc-Cre infection, luciferase reporter, 44 h; active = well fitted inhibition curve with a large enough effect; inconclusive = small, poorly fitted or top-dose-only effect, or another doubt; inactive = no such curve, though single readings can be large or run the other way
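After 44 h co-culture of compound, cells and HCVcc-Cre (~0.5 moi), substrate is added for 15 min at room temperature and luciferase measured over 15 sec. Cells were seeded at 1,000/well and pre-cultured 4 h.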
Vaccinia Venus – vaccinia inhibition (Venus reporter); Vaccinia virus Venus reporter expression, fluorescence; Potency, µM (titrated, usually from 36.5 µM), hits mostly inhibitors; hit rate 0.46% among 330,000; AID 720580; calls by dose curve; tested in A549 cells; also: nearly all actives have a fitted effect of over 30% in size
HCMV antiviral – blocks human cytomegalovirus replication | HFF cells, HCMV-luciferase reporter, 72 h; hits give low values | activity change, negative = inhibition, % at 57.5 µM | AID 1259415 | hit rate 4.5% among 410,000; in the data active = activity change below about -60%; inconclusive = no clear call, values can overlap the other calls; inactive = above about -39%
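Human foreskin fibroblasts infected with luciferase-reporter HCMV at MOI 1 PFU/cell, compounds at two doses. Luciferase measured 72 h post infection; normalized to buffer-only basal and Salinomycin (10uM) controls.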
VACV mCherry inh – inhibitors of vaccinia virus infection (mCherry reporter signal); Vaccinia virus mCherry reporter infection, fluorescence; Potency, µM (top dose mostly 36.5 µM), hits mostly inhibitors; hit rate 0.63% among 310,000; calls by dose curve; tested in A549 cells; also: nearly all actives have a fitted effect of over 35% in size
MARV entry inh – blocks Marburg virus binding to or entry into cells; Marburg virus pseudotyped entry inhibition, cell reporter; Potency, µM (series often up to 37.8 µM), hits mostly inhibitors; hit rate 1.8% among 300,000; AID 540276; calls by dose curve; tested in HEK293 cells
A number is an active result; - = inactive; ? = inconclusive; . = not tested or not shown; ! = repeats disagree; [ ] = dose if it differs, or a comment. Hits are enriched below; roughly 7.8% of the tested compounds scored in any of these assays.

SMILES	LASV entry inh	HCV inhibitor	Vaccinia Venus	HCMV antiviral	VACV mCherry inh	MARV entry inh
CC(C)(O)C1C2OC(=O)C1C1(O)CC3OC34C(=O)OC2C14C (centres undefined)	.	-	-	-76	-	.
CCC1CCCCN1S(=O)(=O)c1ccc(NC(=O)c2ccncc2)cc1 (centres undefined)	?	.	?	?	-	?
O=C(NCCc1ccccn1)C1CC12CCN(C(=O)c1cccc(C(F)(F)F)c1)CC2 (centres undefined)	.	.	-	.	-	.
COc1ccc(-c2nnc(NC(=O)c3ccc([N+](=O)[O-])o3)o2)c(OC)c1	-	?	?	-94	?	-
CCCCn1nnc(NC(=S)NC(=O)c2ccc(OCC)c([N+](=O)[O-])c2)n1	-	-	1.3µM	?	?	-
O=C1CCCN2N=C(SCC(=O)Nc3cccc(C(F)(F)F)c3)SC2=N1	-	6.31µM	-	-86.5	-	?
O=[N+]([O-])c1cccc(COc2ccc(CN3CCCCC3)cc2)c1	.	-	-	-	-	.
N#Cc1c(N)n(C2OC(CO)C(O)C2O)c2ncnc(N)c12 (centres undefined)	1.8µM	?	1µM	-99	?	0.5µM
COc1ccccc1NC(=O)N1CC(=O)N2[C@H](C1)[C@@H](c1ccc(Br)cc1)[C@@H]2CO	.	.	.	-	.	.
Nc1ncnc2c1ncn2[C@@H]1O[C@H](CO)[C@@H](O)[C@@H]1O	.	-	-	-	?	.
CCOC(=O)C1(CCOC)CCN(Cc2ccc(COC)o2)CC1	-	-	-	-	-	-
COc1ccc(CC(=O)Nc2cc(Cl)ccc2N2CCCC2)cc1	-	?	-	-63	-	?
Cc1cc([N+](=O)[O-])ccc1N	-	-	-	-	-	?
CCOc1cc2[nH]c(=S)n(C3CCN(Cc4ccccc4)CC3)c(=O)c2cc1OCC	-	-	-	-	-	-
COc1cc(OC)c(/C=C/c2cc3c4ccccc4ccc3[n+](C)c2)c(OC)c1	.	.	-	.	-	.
Clc1ccc(-c2nnn3c2nc(NC2CCCCC2)c2ccccc23)cc1	-	.	-	-	-	-
COc1ccccc1CN1C(=O)CN(C2CCCCCC2)C(=O)C1c1ccc(C)cc1 (centres undefined)	?	.	-	?	-	.
O=C(CSc1nncn2c1cc1occc12)Nc1ccccc1C(F)(F)F	-	.	-	?	-	.
COC(=O)C1=C(c2ccc(-c3ccccc3)c(F)c2)C[C@@H]2CC[C@H]1N2C(=O)NC(C)C	.	?	?	-	?	.
CC1(C)CC(CCC(=O)Nc2ccc(S(N)(=O)=O)cc2)C(=O)O1 (centres undefined)	-	-	.	-	.	-
CCSc1nc2cc(OC)c(OC)cc2c(=O)n1CC	-	5µM	-	-	?	-
Cc1cc(O)c(C(c2ccccc2)N2CCN(c3ccccc3)CC2)c(=O)n1Cc1ccco1 (centres undefined)	-	.	-	-	-	.
CCn1nc(C)cc1C(=O)Sc1ccc(Cl)cc1Cl	-	-	-[7.34 µM]	-107.9	-[7.34 µM]	-
COc1ccc(C(=O)Nc2ccc(Nc3ccccc3)cc2)cc1[N+](=O)[O-]	.	11µM	.	-	.	.
C[N+](C)(C)c1ccc(/C=C2\C=Cc3ccccc32)cc1	.	.	-	.	-	.
SMILES	LASV entry inh	HCV inhibitor	Vaccinia Venus	HCMV antiviral	VACV mCherry inh	MARV entry inh
CCN(c1ccccc1)S(=O)(=O)c1cccc(C(=O)NCC(c2ccco2)N2CCCCC2)c1 (centres undefined)	-	10µM	-	-71	?	?
COc1ccc(-c2ccc3c(c2)CN(c2cccc(Cl)c2)Cc2cnnn2-3)cc1	.	.	-	-102	-	.
Cc1cccc(N2CCN(C(=O)c3ccc4c(c3)N(Cc3cccc(Cl)c3)C(=O)c3ccccc3S4=O)CC2C)c1 (centres undefined)	?	.	-	-67	-	.
CCOC(=O)c1ccc(N2C(=O)c3[nH]nc(-c4ccc(C)cc4)c3C2c2cccc(F)c2)cc1 (centres undefined)	?	.	-	-99.2	?	?
CCCCC(=O)NC(=S)Nc1nnn(CCC)n1	-	-	?	-98	?	-
Cn1c(=O)c2c(-c3ccccc3)n3c(c2n(C)c1=O)C(c1ccccc1[N+](=O)[O-])Nc1ccccc1-3 (centres undefined)	-	.	-	-	-	-
CC1CCN(S(=O)(=O)c2cn(CC(=O)Nc3ccc(F)cc3)c(=O)c3ccccc23)CC1	?	.	-	-	-	5.6µM
CCN(CC(=O)Nc1c(F)cccc1F)C(=O)CSCC(=O)Nc1ccc(OC)cc1	-	-	-	?	-	-
O=c1[nH]c(NNC(=S)NCc2ccccc2)nc2c1C1(CCCCC1)Cc1ccccc1-2	.	-	.	-62.3	.	.
CCOC(=O)C1(Cc2cccc(OC)c2)CCN(Cc2cccc(O)c2)CC1	-	-	-	-	-	?
